{"source": "the supplement of paper PMC8540655", "data": [{"system": "Aedes aegypti larvae", "assay": "larval motility relative to same well at 0 h (fraction); higher = more motile (less active compound), active = 0.4 or less", "settings": "10 µM; 2 h", "method_in_brief": "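Compounds at 10 µM (1% v/v DMSO) were applied to about 10 Aedes aegypti larvae per well in 100 µL, with every plate including solvent and larvicide control wells. Motility movies were taken with INVAPP at 0, 2 and 24 h, and results are medians of three independent larval batches. Relative motility is each well's score expressed as a fraction of its own first score.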", "values": [{"molecule": "CCNC(=O)Nc1cn2c(-c3ncc(CC)cn3)cc(-c3cccnc3)cc2n1", "larval motility": "0.892 (inactive)"}, {"molecule": "O=c1cc(Nc2ccc3ccccc3c2)[nH]c(=O)[nH]1", "larval motility": "0.528 (inactive)"}, {"molecule": "N=C(N)NCCCCC(=O)Nc1cc(C(F)(F)F)cc(NC(=O)c2cc(C(=O)Nc3cc(C(F)(F)F)cc(NC(=O)CCCCNC(=N)N)c3O[C@@H]3CCNC3)ncn2)c1O[C@@H]1CCNC1", "larval motility": "0.425 (inactive)"}, {"molecule": "O=C(NCc1ncc(C(F)(F)F)cc1Cl)c1c(Cl)cccc1Cl", "larval motility": "1.3 (inactive)"}, {"molecule": "O=C(O)C(Cc1c[nH]c2ccccc12)N1C(=O)c2ccccc2C1=O", "note": "(centres undefined)", "larval motility": "1.75 (inactive)"}, {"molecule": "Nc1nc(O)c(Br)c(-c2ccccc2)n1", "larval motility": "0.633 (inactive)"}, {"molecule": "C[C@@H](NC(=O)c1ccccc1-c1ccccc1)B(O)O", "larval motility": "0.616 (inactive)"}, {"molecule": "CCN(CC)S(=O)(=O)c1ccc(Cl)c(C(=O)Nc2sc3c(c2C#N)CCCC3)c1", "larval motility": "1.52 (inactive)"}, {"molecule": "CCCCSc1nc(N)c2[nH]c(=O)c(=O)n(Cc3ccccc3)c2n1", "larval motility": "0.896 (inactive)"}, {"molecule": "CSc1ccc2c(c1)C(N1CCN(C)CC1)Cc1ccccc1S2", "note": "(centres undefined)", "larval motility": "1.08 (inactive)"}, {"molecule": "Fc1ccc2c(/C=C/c3nnn[nH]3)c[nH]c2c1", "larval motility": "1.85 (inactive)"}, {"molecule": "O=c1cc(OCc2ccccc2)ccn1Cc1ccccc1", "larval motility": "1.27 (inactive)"}, {"molecule": "CCCCN1C[C@H](O)[C@@H](O)[C@H](O)[C@H]1CO", "larval motility": "0.87 (inactive)"}, {"molecule": "COc1ccc(CNC(=O)C2CCN([C@H](C)c3cccc4ccccc34)CC2)cc1", "larval motility": "0.771 (inactive)"}, {"molecule": "O=C(NCc1ccc(F)cc1)c1c(O)c2ncccc2[nH]c1=O", "larval motility": "0.718 (inactive)"}, {"molecule": "CC[C@@]1(O)C(=O)OCc2c1cc1n(c2=O)Cc2cc3c(CN(C)C)c(O)ccc3nc2-1", "larval motility": "0.831 (inactive)"}, {"molecule": "COc1ccc(C2CNC(=O)C2)cc1OC1CCCC1", "note": "(centres undefined)", "larval motility": "0.834 (inactive)"}, {"molecule": "COc1cc(NC(=O)CN2C(=O)NC(c3ccccc3)(c3ccccc3)C2=O)cc(OC)c1", "larval motility": "0.866 (inactive)"}, {"molecule": "CCOC(=O)Nc1cc(NC(C)CC(C)CN(CC)CC)c2nc(-c3ccccc3)c(-c3ccccc3)nc2n1", "note": "(centres undefined)", "larval motility": "0.848 (inactive)"}, {"molecule": "CC(C)(C)c1cccc(-c2nc3cc(C(=N)N)ccc3[nH]2)c1O", "larval motility": "1.04 (inactive)"}, {"molecule": "CC1(C)CC(NC(=O)C(=O)Nc2ccc(Cl)cc2)CC(C)(C)N1", "larval motility": "0.977 (inactive)"}, {"molecule": "O=C(NCc1ccccc1Cl)c1cnc2ccccc2n1", "larval motility": "1.23 (inactive)"}, {"molecule": "CC1CCc2c(N3CCC(O)CC3)c(F)cc3c(=O)c(C(=O)O)cn1c23", "note": "(centres undefined)", "larval motility": "1.3 (inactive)"}, {"molecule": "CC(=O)NC[C@H]1CN(c2ccc(N3CCSCC3)c(F)c2)C(=O)O1", "larval motility": "0.531 (inactive)"}, {"molecule": "O=c1cc(NCCCN[C@@H]2CCOc3c(Br)cc(Br)cc32)[nH]c2ccsc12", "larval motility": "0.659 (inactive)"}, {"molecule": "CC(N)C12CC3CC(CC(C3)C1)C2", "note": "(centres undefined)", "larval motility": "1.14 (inactive)"}, {"molecule": "O=S(=O)(Nc1ccc(O)cc1)c1cccc2cccnc12", "larval motility": "1.06 (inactive)"}, {"molecule": "CO[C@@]1(NC(=O)Cc2cccs2)C(=O)N2C(C(=O)O)=C(COC(N)=O)CS[C@@H]21", "larval motility": "0.909 (inactive)"}, {"molecule": "COc1ccc(C[C@@H](C)[C@@H](C)Cc2ccc(OC)c(OC)c2)cc1OC", "larval motility": "0.799 (inactive)"}, {"molecule": "Oc1cc(-c2cccc3ccccc23)[nH]n1", "larval motility": "0.626 (inactive)"}, {"molecule": "O=S(=O)(NCB(O)O)c1cc2c(Cl)ccc(Cl)c2s1", "larval motility": "0.568 (inactive)"}, {"molecule": "CCc1oc2ccccc2c1C(=O)c1ccc(O)cc1", "larval motility": "1.07 (inactive)"}, {"molecule": "COc1ccc(NS(=O)(=O)c2ccc(Cl)s2)cn1", "larval motility": "0.931 (inactive)"}, {"molecule": "O=C(/C=C/n1cnc(-c2cc(C(F)(F)F)cc(C(F)(F)F)c2)n1)NNc1cnccn1", "larval motility": "0.908 (inactive)"}, {"molecule": "CN(C(=O)C1(c2ccc(Cl)cc2)CCC1)c1ccccc1", "larval motility": "1.1 (inactive)"}, {"molecule": "CC(=O)O[C@H]1C[C@@]2(C)[C@@H](C[C@@H](O)[C@H]3[C@@]4(C)CC[C@@H](O)[C@@H](C)[C@@H]4CC[C@@]32C)/C1=C(\\CCC=C(C)C)C(=O)O", "larval motility": "0.95 (inactive)"}, {"molecule": "O=C(NNC(=S)Nc1ccc(Cl)cc1)c1ccncc1", "larval motility": "0.695 (inactive)"}, {"molecule": "CCCCCCCCC(CP(=O)(O)C(C)N)C(=O)O", "note": "(centres undefined)", "larval motility": "0.654 (inactive)"}, {"molecule": "CC(=O)N[C@H](C)C(=O)N[C@H](Cc1ccccc1)C(=O)O", "larval motility": "0.496 (inactive)"}]}]}
